High-throughput results from PubChem BioAssay.
Sampled rows, rich in hits. Any-hit rate of the full collection: about 8.3%.
RORg inh: ROR gamma (mouse) transcription inhibition. 310,000 compounds, 5.4% hits. AID 2551. Potency, µM (top dose mostly 53.6 µM), inactives show top-dose activity change, negative = inhibition, hits mostly inhibitors. P51450. Drosophila S2 Gal4-RORgamma UAS-luciferase reporter, 20 h; also: potency is read from the fitted curve at half-maximal effect; % is scaled to controls: 0 for no effect and ±100 for the full control effect; nearly all actives have a fitted effect of over 60% in size
Target sequence (P51450 whole entry, looked up, the tested form may be a part): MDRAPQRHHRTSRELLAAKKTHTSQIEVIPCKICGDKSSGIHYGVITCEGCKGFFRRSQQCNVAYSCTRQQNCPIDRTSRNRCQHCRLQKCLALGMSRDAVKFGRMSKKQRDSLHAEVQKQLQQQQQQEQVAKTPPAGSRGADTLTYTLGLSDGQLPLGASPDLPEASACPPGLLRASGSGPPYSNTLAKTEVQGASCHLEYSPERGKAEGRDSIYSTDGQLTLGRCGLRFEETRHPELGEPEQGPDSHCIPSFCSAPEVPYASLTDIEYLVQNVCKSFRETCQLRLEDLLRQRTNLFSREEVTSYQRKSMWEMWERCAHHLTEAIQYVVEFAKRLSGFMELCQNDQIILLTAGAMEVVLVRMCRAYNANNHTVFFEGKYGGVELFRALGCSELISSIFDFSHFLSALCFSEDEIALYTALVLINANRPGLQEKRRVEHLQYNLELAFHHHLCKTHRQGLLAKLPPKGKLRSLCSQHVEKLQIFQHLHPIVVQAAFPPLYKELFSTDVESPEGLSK
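ROR gamma transcriptional activity was tracked as Gal4-UAS luciferase output in stably transfected Drosophila Schneider cells, with compound added 1 hr before 700 uM copper sulfate induction and a 20 hr ambient-temperature incubation.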
MCF10A rerep: inducers of DNA re-replication in MCF 10A breast cells | MCF 10A DNA re-replication, Hoechst nuclear intensity, 48 h | Potency, µM (doses to about 46.1 µM), without a hit: at the top dose activity, positive = re-replication, usual class: activators | 350,000 compounds, 2.9% hits | AID 624296; also: potency is read from the fitted curve at half-maximal effect; % of control where 0% means no effect; nearly all actives have a fitted effect of over 50% in size
SW480 rerep: induces DNA re-replication in SW480 colon adenocarcinoma cells. SW480 DNA re-replication, Hoechst DNA content imaging, 48 h. Potency, µM (series often up to 46.1 µM), for inactives: at the top dose re-replication activation, actives largely listed as activators. 340,000 compounds, 1.8% hits. AID 624297; also: potency is read from the fitted curve at half-maximal effect; % of control where 0% means no effect; nearly all actives have a fitted effect of over 55% in size
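Per well, 250 cells were exposed to pinned compound for 48 hr. Nuclear DNA was visualised with Hoechst (40 min, 37 C) and total object intensity recorded by fluorescence scanning.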
Chronic BCR inh: blocks chronic active B-cell receptor signaling. 340,000 compounds, 0.05% hits. ABC-DLBCL IkBa-CBG/CBR reporter, luminescence ratio, 4 h. AID 493014. Potency, µM (titrated, usually from 46.1 µM), for the others: at the top dose activity change, negative = inhibition, most hits filed as inhibitors; active = well fitted inhibition curve with a large enough effect in the signal ratio, with a control signal flat, not every such curve was filed as active; inconclusive = small, poorly fitted or top-dose-only effect, or effect the other way, or a change in a side signal; the % refers to the signal ratio;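 also: potency is read from the fitted curve at half-maximal effect; plate controls were basal doxycycline-induced cells for no effect and cells given 10 µM MG132 for full effect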
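Cell line TMD8 (human ABC DLBCL), stably expressing tet-inducible CBG68-IkBa fusion and CBR; IMDM/0.5% FBS; cpd up to 46 uM; dox induction, 4 h, 37C/5% CO2; dual luminescence; green/red ratio; MG132 control.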
VP16 counter: inhibits Gal4-VP16 luciferase reporter, ROR gamma counter-screen; 310,000 compounds, 3.5% hits; Potency, µM (top dose mostly 53.6 µM), without a hit: top-dose activity, negative = inhibition, hits mostly inhibitors; AID 2546; Drosophila S2 Gal4-VP16 UAS-luciferase, luminescence, 20 h;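 also: Gal4-VP16 expression switched on by copper sulfate through the metallothionein promoter; potency is read from the fitted curve at half-maximal effect; % is scaled to controls: 0 for no effect and ±100 for the full control effect; nearly all actives have a fitted effect of over 50% in size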
Giardia killer: Giardia lamblia killing | activity change, % at 7.66 µM, hits read low | 340,000 compounds, 0.15% hits | AID 540267 | Giardia lamblia trophozoite viability; in the data active = activity change below about -80%; inconclusive = between about -30% and that limit;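 also: parasites exposed to compound for two days anaerobically before the ATP read; % is scaled to controls: 0 for no effect and ±100 for the full control effect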
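Giardia lamblia trophozoites (100 cells/well) were incubated with compounds for 48 h at 37 deg C under anaerobic conditions. Viability was read as ATP content by one-step luminescence after 15-30 min at room temperature.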
Starred values were filed as active, the others as inactive; ? = inconclusive; / = no result given; ! = not active in a repeat; [ ] = another dose, or the depositor's remark. Unless noted, calls follow the shape of the dose curve; as a rule, active = well fitted curve in the direction sought with a large enough effect; inconclusive = small, poorly fitted or top-dose-only effect, or another doubt; inactive = no such curve, though single readings can be large; an effect the other way counts as inactive or inconclusive.

SMILES	RORg inh	MCF10A rerep	SW480 rerep	Chronic BCR inh	VP16 counter	Giardia killer
c1ccc(Cc2ccc(OCCCNC3CCCC3)cc2)cc1	-35%	/	/	-3%	-14%	/
O=C1N/C(=N\N=C\c2cccs2)SC1Cc1ccc(Cl)c(Cl)c1 (centres undefined)	0.45µM*	15%	20%	?	0.71µM*	-5
CC(C)CCN1C(=O)c2cccc3c(N)ccc(c23)C1=O	/	15µM*	23µM*	/	/	21
CCOC(=O)C(=Cc1ccc(-c2ccsc2C(=O)OC)o1)C(=O)OCC	39%	?	?	?	2%	2
CC(C)(C)c1cc(OC(=O)C2CCCC2)ccc1O	?	?	?	?	11µM*	26
Cc1ccc2c(=O)c3ccccc3n(CCCN)c2c1C	11µM*!	/	/	/	16µM*!	/
c1ccc(CCNc2nc(-c3ccncc3)nc3ccccc23)cc1	?	?	21µM*	1%	-11%	-7
CNC(=O)c1c(NC(=O)CCS(=O)(=O)c2ccc(Cl)cc2)sc2c1CCN(C(=O)OC)C2	/	?	-11%	-7%	/	-17
CCN(CC)c1ccc2cc(C(N)=O)c(=O)oc2c1	15%	14%	?	-3%	8%	-5
CC(=O)NCCC1CCN(C(=O)C2CCC(=O)N(C3CCCC3)C2)CC1 (centres undefined)	-1%	-6%	-6%	0%	-2%	-13
Cc1ccc2nc(C)cc(C(=O)N3CCCC(N4CCN(c5ccccc5C)CC4)C3)c2c1 (centres undefined)	-9%	4%	5%	0%	-9%	9
CC(C)[C@H](NC(=O)C1CCN(S(=O)(=O)c2ccccc2)CC1)C(=O)NCc1ccccc1	-15%	6%	-41%	1%	12%	-2
Cc1cccc(NC(=O)CN(C)C(=O)/C=C/c2ccccc2)c1C	/	4%	-2%	-14%	/	12
O=C(CC12CC3CC(CC(C3)C1)C2)Nc1c(F)cccc1F	-8%	1%	-9%	-3%	0%	0
CC(=O)Nc1ccc(S(=O)(=O)n2cnc3cc(C)c(C)cc32)cc1	3%	16%	-6%	-1%	11µM*	3
Cc1cc2ncc(-c3cccs3)nc2cc1C	10µM*	-1%	1%	?	?	?
N#Cc1ccccc1S(=O)(=O)N1CCN(c2nc(-c3cccnc3)nc3ccccc23)CC1	/	?	-28%	17%	/	3
O=C(c1cc(COc2ccc(F)cc2Cl)on1)N1CCC(c2ccncc2)CC1	11µM*	?	1%	8%	7.1µM*	-27
CC1(C)Cc2c(cnn2-c2ccc(F)cc2)C(NC(=O)CN2CCCCC2=O)C1 (centres undefined)	3.5µM*	-15%	-4%	?	16µM*	-27
Cc1cccnc1NC(=O)c1cccc(S(=O)(=O)N2CCCc3ccccc32)c1	11µM*	11%	19%	0%	?	6
Cc1ccc(OCc2cc(C(=O)N3CCN(C4CCCCC4)CC3)no2)cc1C	?	12µM*	-9%	-1%	-7%	-2
O=C(NC1CCCC1)c1cc(COc2ccc3ncccc3c2)on1	?	20%	-16%	-13%	5µM*	-2
COc1cc(/C=N/Nc2nc3ccccc3o2)cc(OC)c1O	?	4%	-2%	?	?	2
O=C1OCCN1C(=O)[C@H]1[C@H](c2ccc(F)cc2)C(c2ccccc2)=NN1c1ccccc1	28%	5.2µM*	21µM*	4%	-5%	-13
COc1ccc(/C=C2\CCCc3c2nc2ccccc2c3C(=O)O)cc1OC	6%	/	/	-5%	6%	/
SMILES	RORg inh	MCF10A rerep	SW480 rerep	Chronic BCR inh	VP16 counter	Giardia killer
COc1ccc(S(=O)(=O)NC(CC(=O)O)c2ccco2)cc1 (centres undefined)	-1%	2%	-3%	?	-4%	12
COc1ccccc1CNC(=O)c1ccc(-c2ccccc2C(F)(F)F)o1	?	15µM*	1%	-11%	-30%	22
Cc1cc(C)n(-c2nc(NC(C)C)nc(NC(C)(C)C)n2)n1	/	/	/	/	/	-15
CCCc1ccc(OCc2ccc(C(=O)N3CCCC3)o2)cc1	?	0%	-3%	?	-25%	2
Cc1ccc(C)c(N2CCN(C(=O)c3ccc(NC4=NC5CS(=O)(=O)CC5S4)cc3)CC2)c1 (centres undefined)	-20%	12%	-7%	-4%	-3%	12
c1ccc(C(c2ccccc2)N2CCC3(CCNCC3)CC2)cc1	?	/	/	/	-14%	/
CC(=NC1CCCC1)c1c(C)[nH]n(-c2nc3ccccc3s2)c1=O	3.5µM*	17%	1%	?	?	-7
S=C(NCCN1CCOCC1)N/N=C/c1cccs1	1.3µM*	2%	-2%	?	4.5µM*	-15
CCc1nc2ccccc2c(C(=O)Oc2cccc3cccnc23)c1C	-16%	?	-4%	?	4%	?
N#C/C(=C(/O)c1cccc(F)c1)c1nc2ccccc2s1	?	11%	-5%	?	13%	-1
CN(C)C(=O)c1ccc(NC(=O)c2sccc2-c2ccccc2)cc1	20%	2%	-9%	3%	-9%	1
COc1cccc(C2=NOC(C(=O)NCc3cccnc3)C2)c1 (centres undefined)	22%	15%	8%	1%	-5%	8
O=C(Nc1ncnc2sc3c(c12)CCCCC3)c1ccc(F)cc1	7.1µM*	1%	-5%	?	13µM*	10
CCN(CC)c1ccc(C(=C2C=CC(=[N+](CC)CC)C=C2)c2ccccc2)cc1	2.5µM*	?	?	/	35µM*	1
CC(C)(C)OC(=O)N1Cc2ccccc2C[C@H]1C(=O)NCC(=O)NCC1CCCO1 (some centres undefined)	-12%	2%	-14%	-9%	-6%	4
